PubChem BioAssay (Tox21)
Results filed as inconclusive are left out. Where a call stands in place of a potency, no number is given. Calls of active or inactive are those of the source. Unless noted, the call rests on the fitted dose curve; in most records, active means well fitted curve in the direction sought with a large enough effect in the repeat runs; inconclusive means weak or mixed curves; inactive means no such curve, though single readings can be large; an effect the other way counts as inactive or inconclusive.

How the values were obtained:
[1] = qHTS assay for small molecule agonists of the p53 signaling pathway (AID 651631; calls by dose curve; further: nearly all actives have a fitted effect of over 15% in size)
Summary of the method: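 Beta-lactamase reporter activity under p53 response elements was quantified in HCT-116 cells by FRET fluorescence, following 16 h incubation with test compounds at 37 °C and 2 h substrate development at room temperature.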

[2] = qHTS assay for small molecules that induce genotoxicity in human embryonic kidney cells expressing luciferase-tagged ATAD5 (AID 651632); further: nearly all actives have a fitted effect of over 15% in size
Summary of the method: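 HEK293T cells carrying luciferase-tagged ATAD5 were given compound or DMSO vehicle and incubated 16 hr at 37C, 5% CO2. Luciferase activity was read after 30 min at room temperature with Amplite; a rise signals genotoxic stress.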

[3] = qHTS assay for small molecule agonists of the p53 signaling pathway - cell viability (AID 651633; calls by dose curve;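 further: p53RE-bla HCT reporter cells with a stable beta-lactamase p53 reporter; series mostly up to about 83 µM; nearly all actives have a fitted effect of over 30% in size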)
Summary of the method: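 p53RE-bla cells were treated with compound for 16 hours at 37 C. Cytotoxicity was then measured as CellTiter-Glo luminescence after 30 min at room temperature.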

[4] = qHTS assay for small molecules that induce genotoxicity in human embryonic kidney cells expressing luciferase-tagged ATAD5 - cell viability (AID 651634; calls by dose curve; further: nearly all actives have a fitted effect of over 25% in size)
Summary of the method: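 HEK293T cells carrying luciferase-tagged ATAD5, 2,000 cells/well, exposed to compound for 15.5 hr at 37C. Viability read as live-cell protease activity by CellTiter-Fluor fluorescence after 30 min at 37C.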

[5] = qHTS assay for small molecule disruptors of the mitochondrial membrane potential - cell viability (AID 720634; calls by dose curve;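 further: human HepG2 liver cancer cells; series mostly up to about 83 µM; nearly all actives have a fitted effect of over 20% in size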)
Summary of the method: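 HepG2 cells, 2,000 per well, attached overnight, then treated 1 hr at 37 C, 5% CO2. Viability read as ATP by CellTiter-Glo luminescence after 30 min at room temperature. Read in the same wells as the m-MPI membrane-potential dye assay.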

[6] = qHTS assay for small molecule disruptors of the mitochondrial membrane potential (AID 720635); further: potency means the concentration at half of the fitted maximal effect
Summary of the method: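 HepG2 cells exposed to compound 1 hr at 37C, then Mito-MPS dye 30 min. Ratio read of aggregate (540/590 nm) versus monomer (490/535 nm) fluorescence.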

[7] = qHTS assay to test for compound auto fluorescence at 590 nm (red) in HepG2 cells (AID 720674)
Summary of the method: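 HepG2 cells, 2,000 per well in MEM with 10% FBS, attached overnight at 37 C, then got 23 nL compound or DMSO. After 1 hr at 37 C, 5% CO2, red fluorescence was read at 540/590 nm against Rose Bengal sodium as reference.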

[8] = qHTS assay to test for compound auto fluorescence at 535 nm (green) in HepG2 cells (AID 720675)
[9] = qHTS assay to test for compound auto fluorescence at 460 nm (blue) in HEK293 cells (AID 720678)
Summary of the method: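 Cells were seeded and left to adhere for 4-5 hr at 37C. Compounds were then pin-transferred. After an overnight incubation at 37C under 5% CO2, intrinsic fluorescence at 405/460 nm was measured and referenced to triamterene.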

[10] = qHTS assay to test for compound auto fluorescence at 590 nm (red) in HEK293 cells (AID 720679)
Summary of the method: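 Each well held 2,000 HEK293 cells in medium containing 10% dialyzed FBS. Following 4-5 hr attachment at 37C, 23 nL test compound or DMSO was added; plates sat overnight, and red fluorescence (540/590nm) was recorded.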

[11] = qHTS assay to test for compound auto fluorescence at 535 nm (green) in HEK293 cells (AID 720680)
[12] = qHTS assay to test for compound auto fluorescence at 460 nm (blue) in HEK293 cell free culture (AID 720681)
Summary of the method: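 Compounds were added to cell-free DMEM with 10% FBS and fluorescence read directly. The blue channel used 405 nm excitation and 460 nm emission, with triamterene as the reference fluorophore.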

[13] = qHTS assay to test for compound auto fluorescence at 535 nm (green) in HEK293 cell free culture (AID 720682)
Summary of the method: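 Each library compound, or DMSO control, is added by pintool to medium alone, comprising DMEM and 10% FBS. Emission at 535 nm following 485 nm excitation is quantified against fluorescein.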

[14] = qHTS assay to test for compound auto fluorescence at 590 nm (red) in HEK293 cell free culture (AID 720683)
Summary of the method: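 Cell-free wells of DMEM with 10% FBS received compound, and intrinsic fluorescence was read at excitation/emission 540/590 nm. Values expressed as equivalence to Rose Bengal sodium.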

[15] = qHTS assay to test for compound auto fluorescence at 590 nm (red) in HepG2 cell free culture (AID 720684)
Summary of the method: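 Compounds are added to culture medium (MEM, 10% FBS) lacking cells, then fluorescence is read at excitation 540 nm, emission 590 nm, with Rose Bengal sodium as the equivalency standard.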

[16] = qHTS assay to test for compound auto fluorescence at 460 nm (blue) in HepG2 cell free culture (AID 720685)
Summary of the method: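 Compound (23 nL) or DMSO pinned into cell-free MEM with 10% FBS; blue fluorescence read at 405/460 nm excitation/emission, expressed as auto-fluorescence equivalency to triamterene.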

[17] = qHTS assay to test for compound auto fluorescence at 535 nm (green) in HepG2 cell free culture (AID 720686)
[18] = qHTS assay to test for compound auto fluorescence at 460 nm (blue) in HepG2 cells (AID 720687)
Summary of the method: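 HepG2 cells in MEM with 10% FBS, attached overnight at 37 C, were exposed to compound or DMSO for 1 hr at 37 C, 5% CO2. Blue fluorescence was read at 405/460 nm, with triamterene as reference fluorophore.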

[19] = biological target: Glucocorticoid receptor (Homo sapiens) (UniProt P04150); assay: qHTS assay to identify small molecule agonists of the glucocorticoid receptor (GR) signaling pathway (AID 720691; active means well fitted activation curve with a large enough effect in the signal ratio in the repeat runs, not every such curve was filed as active; the % refers to the signal ratio)
Summary of the method: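 GR-bla HeLa cells carrying a GRE-driven beta-lactamase reporter, exposed to compounds for 18 h at 37 C. Reporter activation read as fluorescence after 2 h with LiveBLAzer B/G FRET substrate at room temperature.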

[20] = biological target: Glucocorticoid receptor (Homo sapiens) (UniProt P04150); assay: qHTS assay to identify small molecule antagonists of the glucocorticoid receptor (GR) signaling pathway (AID 720692; active means well fitted inhibition curve with a large enough effect in the signal ratio in the repeat runs, not every such curve was filed as active; the % refers to the signal ratio; further: potency means the concentration at half of the fitted maximal effect)
Summary of the method: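 GR-bla HeLa cells carrying a GRE-driven beta-lactamase reporter received compound after 4 h plating, then dexamethasone (5 nM final). After 18 h at 37C, the FRET substrate was loaded for 2 h at room temperature and fluorescence read.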

Chain of Glucocorticoid receptor (Homo sapiens) (P04150 whole entry, looked up): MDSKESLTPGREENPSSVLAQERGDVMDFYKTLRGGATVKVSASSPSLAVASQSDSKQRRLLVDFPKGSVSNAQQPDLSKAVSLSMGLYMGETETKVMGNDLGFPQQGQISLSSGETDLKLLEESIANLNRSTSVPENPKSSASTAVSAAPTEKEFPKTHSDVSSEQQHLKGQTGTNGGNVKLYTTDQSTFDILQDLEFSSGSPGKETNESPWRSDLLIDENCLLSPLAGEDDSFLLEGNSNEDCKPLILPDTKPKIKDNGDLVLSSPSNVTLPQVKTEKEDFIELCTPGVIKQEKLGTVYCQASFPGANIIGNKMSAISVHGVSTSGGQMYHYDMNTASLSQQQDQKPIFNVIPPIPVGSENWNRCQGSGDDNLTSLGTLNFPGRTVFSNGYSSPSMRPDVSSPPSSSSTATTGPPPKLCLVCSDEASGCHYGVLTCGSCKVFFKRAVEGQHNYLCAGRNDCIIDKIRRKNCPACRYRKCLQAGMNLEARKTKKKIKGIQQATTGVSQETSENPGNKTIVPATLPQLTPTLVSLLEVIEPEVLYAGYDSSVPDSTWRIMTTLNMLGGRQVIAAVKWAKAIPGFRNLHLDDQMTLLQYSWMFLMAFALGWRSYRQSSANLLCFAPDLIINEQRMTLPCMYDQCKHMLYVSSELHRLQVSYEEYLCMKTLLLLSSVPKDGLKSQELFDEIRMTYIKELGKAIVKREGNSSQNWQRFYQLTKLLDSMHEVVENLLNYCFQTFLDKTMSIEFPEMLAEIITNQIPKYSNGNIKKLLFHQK

Compound	Potency [1]	Potency [2]	Potency [3]	Potency [4]	Potency [5]	Potency [6]	outcome [7]	outcome [8]	outcome [9]	outcome [10]	outcome [11]	outcome [12]	outcome [13]	outcome [14]	outcome [15]	outcome [16]	outcome [17]	outcome [18]	Potency [19]	Potency [20]
C=C(Cl)Cl	inactive	inactive	inactive	inactive	inactive	inactive	inactive	inactive	inactive	inactive	inactive	inactive	inactive	inactive	inactive	inactive	inactive	inactive	inactive	inactive
CN1CC[C@]23c4c5ccc(O)c4O[C@H]2[C@@H](O)CC[C@H]3[C@H]1C5	inactive	inactive	inactive	inactive	inactive	inactive	inactive	inactive	inactive	inactive	inactive	inactive	inactive	inactive	inactive	inactive	inactive	inactive	inactive	inactive
COc1cc(CC(C)N)c(OC)cc1Br (centres undefined)	inactive	inactive	inactive	inactive	inactive	inactive	inactive	inactive	inactive	inactive	inactive	inactive	inactive	inactive	inactive	inactive	inactive	inactive	–	–
CCCCOC(=O)CCC(=O)OCCCC	inactive	inactive	inactive	inactive	inactive	inactive	inactive	inactive	inactive	inactive	inactive	inactive	inactive	inactive	inactive	inactive	inactive	inactive	–	–
CCCCC1C(=O)NC(=O)N(C2CCCCC2)C1=O (centres undefined)	inactive	inactive	inactive	inactive	inactive	inactive	inactive	inactive	inactive	inactive	inactive	inactive	inactive	inactive	inactive	inactive	inactive	inactive	inactive	inactive
C[C@]12CC[C@H]3[C@@H](CCC4=CC(=O)CC[C@@H]43)[C@@H]1CC[C@@H]2OC(=O)CCc1ccccc1	inactive	inactive	inactive	inactive	inactive	inactive	inactive	inactive	inactive	inactive	inactive	inactive	inactive	inactive	inactive	inactive	inactive	inactive	inactive	6.74 µM (active)
COc1ccccc1N1CCNCC1	inactive	inactive	inactive	inactive	inactive	inactive	inactive	inactive	inactive	inactive	inactive	inactive	inactive	inactive	inactive	inactive	inactive	inactive	inactive	inactive
CC(C)(C)NCC(O)c1cc(Cl)c(N)c(C(F)(F)F)c1 (centres undefined)	inactive	inactive	inactive	inactive	inactive	inactive	inactive	inactive	inactive	inactive	inactive	inactive	inactive	inactive	inactive	inactive	inactive	inactive	inactive	inactive
CCCCCCCCCCCCCCCl	inactive	inactive	inactive	inactive	inactive	inactive	inactive	inactive	inactive	inactive	inactive	inactive	inactive	inactive	inactive	inactive	inactive	inactive	inactive	inactive
CCC[N+](CCC)(CCC)CCC	inactive	inactive	inactive	inactive	inactive	inactive	inactive	inactive	inactive	inactive	inactive	inactive	inactive	inactive	inactive	inactive	inactive	inactive	–	–
O=S(=O)(Cl)Cl	inactive	inactive	inactive	inactive	inactive	inactive	inactive	inactive	inactive	inactive	inactive	inactive	inactive	inactive	inactive	inactive	inactive	inactive	inactive	–
N#CC(C#N)=Cc1ccc(O)c(O)c1	inactive	inactive	inactive	inactive	inactive	11.9 µM (active)	inactive	inactive	inactive	inactive	inactive	inactive	inactive	inactive	inactive	inactive	inactive	inactive	–	–
CCCBr	inactive	inactive	inactive	inactive	inactive	inactive	inactive	inactive	inactive	inactive	inactive	inactive	inactive	inactive	inactive	inactive	inactive	inactive	inactive	inactive
CC1(C)CC(=O)CC(C)(C)N1[O]	inactive	inactive	inactive	inactive	inactive	inactive	inactive	inactive	inactive	inactive	inactive	inactive	inactive	inactive	inactive	inactive	inactive	inactive	–	–
OCCCl	inactive	inactive	inactive	inactive	inactive	inactive	inactive	inactive	inactive	inactive	inactive	inactive	inactive	inactive	inactive	inactive	inactive	inactive	inactive	inactive
